USP7 block – blocks human USP7 ubiquitin-rhodamine cleavage. purified USP7, Ub-rhodamine cleavage fluorescence. AID 1645854. inhibition, % at 20 µM. hit rate 0.3% among 47,000
USP10 inh – blocks human USP10 ubiquitin-rhodamine cleavage; purified USP10, Ub-rhodamine fluorescence, 60 min; inhibition, % at 20 µM; hit rate 1.1% among 47,000
USP8 inh – inhibitors of human USP8 deubiquitinase; inhibition, % at 20 µM; AID 1645853; purified USP8, Ub-rhodamine cleavage fluorescence, 30 min; hit rate 4.2% among 47,000; P40818
UCHL1 block – human UCHL1 deubiquitinase inhibition. hit rate 0.2% among 47,000. purified UCHL1, Ub-rhodamine cleavage fluorescence. P09936. inhibition, % at 20 µM
Target sequence (P09936 whole entry, looked up): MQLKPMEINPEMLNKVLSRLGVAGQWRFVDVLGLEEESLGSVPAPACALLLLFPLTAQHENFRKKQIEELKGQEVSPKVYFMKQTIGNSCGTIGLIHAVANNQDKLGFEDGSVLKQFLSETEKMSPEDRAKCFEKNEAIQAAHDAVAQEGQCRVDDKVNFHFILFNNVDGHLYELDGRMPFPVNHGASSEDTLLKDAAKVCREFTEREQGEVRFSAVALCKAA
Starred values were filed as active, the others as inactive. Sampled rows, rich in hits. Any-hit rate of the full collection: about 5%. No stated cut-off is given here; in the data, active means inhibition above about 30%; inactive means the rest.

SMILES	USP7 block	USP10 inh	USP8 inh	UCHL1 block
O=C(NCC(c1ccccc1)N1CCCC1)c1cc(-c2ccc3c(c2)OCCO3)on1 (stereo unspecified)	-5	-5	4	-1
CC(C)(C)c1ccc(C(=O)Nc2ccc(O)c(-c3nc4cnccc4o3)c2)cc1	3	5	61*	2
Clc1ccc2c(Oc3ccc(Br)cc3)ncnc2c1	8	5	10	-1
C/C=C/C=C(\CO)C(O)C(C)O (stereo unspecified)	-25	-4	-14	-1
Cc1noc(-c2ccc(-n3ncc(C(=O)N4CCN(c5ccccn5)CC4)c3C)nc2)n1	1	2	5	-2
CCCN1C(=O)Cc2c(C)nc(-c3cccc(F)c3)nc21	-22	-5	75*	0
CCOc1ccccc1NC(=O)N1CCCN(c2ncccc2C#N)CC1	3	-1	4	2
Cc1cc(NC(=O)c2ccc(-c3cc(C(F)(F)F)ccc3Cl)o2)no1	8	7	8	-1
COc1cc(C(C(=O)Nc2c(C)cccc2C)N(Cc2ccccc2)C(=O)c2ccc(-n3cnnn3)cc2)ccc1O (stereo unspecified)	-10	0	19	3
O=C(O)C1CCCCN1C(=O)C1CCN(S(=O)(=O)c2ccccc2)CC1 (stereo unspecified)	1	-1	-29	1
COc1ccc(NC(=O)Cn2cc(S(=O)(=O)Cc3ccccc3)c3ccccc32)c(OC)c1	11	15	33*	1
Cc1nn(-c2ccccc2)c2[nH]c(=O)c(CNCc3ccc(F)cc3)cc12	3	0	56*	1
Cc1ccc(N2CC(c3nnc(NC(=O)CCc4ccccc4)s3)CC2=O)cc1 (stereo unspecified)	9	26	56*	1
O=S(=O)(c1ccc(Cl)cc1)N1CCCC(c2nc(-c3ccccn3)no2)C1 (stereo unspecified)	-4	-7	6	-2
CCOc1ccccc1NC(=O)CN1C(=O)c2cccc3cccc1c23	9	26	68*	-1
COc1ccc(OCC(=O)Nc2ccc3c(c2)NC(=O)C(C)O3)cc1 (stereo unspecified)	2	0	-12	1
COc1ncccc1CNC(=O)c1ccc2nc[nH]c2c1	2	0	4	1
Cc1cc(-c2noc(-c3ccoc3C)n2)c2ccccc2n1	-9	-4	37*	-20
CC(OC(=O)c1cc(S(=O)(=O)Nc2ccccc2F)ccc1Cl)C(=O)Nc1ccc([N+](=O)[O-])cc1C(F)(F)F (stereo unspecified)	2	36*	-97	6
COc1ccc(S(=O)(=O)Nc2cncc(C(=O)N3CCN(Cc4ccccc4)CC3)c2)cc1	1	2	-23	-3
Cc1c(Cl)cccc1NC(=O)C1Cc2ccccc2CN1C(=O)c1ccccc1 (stereo unspecified)	-33	0	18	5
Cc1noc(C)c1CNC(=O)c1ccc2c(c1)OCO2	2	-3	-2	0
COc1ccc(/C=C/C(=O)Nc2nc3n(n2)C(c2ccccc2)CC(=O)N3)cc1 (stereo unspecified)	13	21	73*	7
COc1ccc(C(C(=O)NCc2ccccc2)N(C(=O)CCN2CCc3ccccc32)c2ccc3c(c2)OCO3)cc1 (stereo unspecified)	5	0	23	2
COc1ccc(-c2ccc(SCC(=O)Nc3ccc(F)cc3)nn2)cc1OC	18	16	83*	0
SMILES	USP7 block	USP10 inh	USP8 inh	UCHL1 block
CCOC(=O)c1noc2ncnc(Nc3ccc4c(c3)OCO4)c12	1	0	69*	3
OCCN(Cc1ccccc1)Cc1cn[nH]c1-c1ccc(Cl)cc1	-45	3	-238	5
O=C(CSc1nc2ccncc2[nH]1)Nc1ccc(Br)cc1F	0	9	35*	0
COc1cc(OC)c(NC(=O)Cn2c(=O)n(Cc3ccccc3Cl)c(=O)c3cc(OC)c(OC)cc32)cc1Cl	3	36*	26	0
Cc1cccc(Nc2nnc(Cc3ccccc3)c(=O)[nH]2)c1	16	16	59*	2
CS(=O)(=O)c1ccccc1CN1CCC(N(Cc2ccco2)C(=O)c2cccc(C#N)c2)CC1	-25	0	-5	-3
CC(=O)O[C@@H](C/C=C(\C)C(=O)O)[C@@H](C)[C@H]1C[C@H](OC(C)=O)[C@@]2(C)C3=CC[C@H]4C(C)(C)[C@H](O)CC[C@]4(C)C3=CC[C@]12C	14	52*	13	3
COc1ccc(-c2cc3nc([C@H](C)NC(=O)Cc4ccccc4C)nn3cn2)cc1	32*	36*	94*	4
Cc1nnc(-c2ccc3ccn(CC(=O)NC4CCCCC4)c3c2)o1	-3	7	2	-1
CCn1ccc(CN(C)C(=O)c2cc(C3CC3)nc3c2c(C)nn3C(C)C)n1	1	-6	8	0
Cc1ccccc1C(=O)NCCn1cc(SCC(=O)Nc2ccc3c(c2)OCCO3)c2ccccc21	7	9	-19	4
CCOC(=O)C1CCN(C(=O)COc2ccc3c(=O)c(Oc4ccc(F)cc4)c(C)oc3c2)CC1	-1	-4	-2	1
CCS(=O)(=O)N1Cc2ccccc2CC1C(=O)Nc1nc2ccccc2s1 (stereo unspecified)	20	14	32*	10
COc1ccc(NC(=O)Cn2c(=O)n(-c3ccc(CC(=O)NCc4ccco4)cc3)c(=O)c3ccccc32)cc1Cl	0	61*	75*	20
COc1cc2c(c(OCC(=O)Nc3ccc4c(c3)OCCO4)c1)C(=O)O[C@@H](C)CCCC(=O)CCCCC2	3	32*	68*	1
Cc1cc(=O)[nH]c(Sc2c(-c3ccccc3)c3cc([N+](=O)[O-])ccc3[nH]c2=O)n1	-135	15	-34	3
Cc1ccnc(Sc2ncccc2O)c1	0	1	-116	0
O=[N+]([O-])c1ccc2nc3c(c(-c4ccccc4)c2c1)CNCC3	-132	-3	82*	0
Cc1cc(C)c(NC(=O)Cn2c(=O)n(CCC(=O)NCc3ccc4c(c3)OCO4)c(=O)c3sccc32)c(C)c1	30*	57*	27	8
O=C(Cn1c(=O)n(Cc2ccncc2)c(=O)c2ncccc21)Nc1ccccc1	1	-4	13	0
O=C(N[C@@H]1C[C@@H](Oc2ccccc2)[C@H](O)[C@H]1N1CCOCC1)c1ncc[nH]1	-7	-4	-21	-7
Cc1cccc(N2CCN(C(=O)c3cccc(N4C(=O)CCS4(=O)=O)c3)CC2)c1	0	-2	4	2
CCC/C=C/C=C/C=C(\C)[C@@H]1OC[C@H](C)[C@H](OC)[C@H]1OC(=O)CN	4	0	8	4
CCOc1ccccc1NC(=O)Cn1c(=O)n(CCC(=O)NC2CCCC2)c(=O)c2ccccc21	3	2	26	1
CCn1cc(-c2nc(-c3ccccn3)no2)c(=O)c2cc(F)ccc21	3	4	2	2
SMILES	USP7 block	USP10 inh	USP8 inh	UCHL1 block
O=C(/C=C/c1cccc(F)c1)N1CCc2ccccc21	11	9	42*	2
O=C(Cn1c(=O)[nH]c2c(-c3ccccc3)c[nH]c2c1=O)NCc1ccc(Cl)cc1	9	2	32*	0
O=C(CCc1nnc2ccc(N3CCOCC3)nn12)Nc1ccc(CN2CCOCC2)cc1	2	2	14	-1
COC1=CC(=O)c2c(O)c3c(c(C)c2C1=O)C[C@@]1(O)[C@H](O[C@H]2CC[C@H](O[C@H]4C[C@@](C)(O)[C@H](OC(=O)c5c(C)ccc(C)c5O)[C@H](C)O4)[C@@H](C)O2)C(=O)C(C(C)=O)=C(O)[C@@]1(O)C3=O	55*	-6	-90	58*
Cc1cccc(NC(=O)COC(=O)c2sc3cc(F)ccc3c2Cl)c1	6	6	2	2
CC(Oc1ccccc1Cl)C(=O)Nc1nonc1-c1ccccc1 (stereo unspecified)	7	15	33*	5
